Test results reported in PubChem BioAssay AID1159580 (chemical genetic matrix, 2015).
Values joined by “and” are separate entries in the source; they are usually repeats but may differ in a detail not shown here. Equal values may be shown once. Out of some 5,500 compounds screened, about 2,000 (36%) were called active. Another 18% or so got no clear call; they are omitted. No stated cut-off is given here; in the data, active means normalized growth mostly below about 0.91 (no sharp cut-off); inconclusive means no clear call, values can overlap the other calls; inactive means mostly above about 0.92. The list shows a part of the results.

Test: chemical genetic growth profiling, strain panel (AID 1159580);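 further: tested at 20 µM; growth read once vehicle control cultures reached saturation at 30 °C; 1 = growth at the plate median or of vehicle wells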
Settings: S. cerevisiae deletion strains, growth OD

Measured: normalized growth

CC12CCC(CC1)C(C)(C)O2
inactive: locus YAL013W, strain DEP1, stronger effect = lower value 1 | locus YAL021C, strain ccr4, stronger effect = lower value 0.963 | locus YAL026C, strain drs2, stronger effect = lower value 0.973 | locus YAL030W, strain snc1, stronger effect = lower value 0.998 | locus YBL061C, strain skt5, stronger effect = lower value 0.967 | locus YBR009C, strain hhf1, stronger effect = lower value 0.994 | locus YBR021W, strain FUR4, stronger effect = lower value 1.02 | locus YBR023C, strain chs3, stronger effect = lower value 0.974 | locus YBR171W, strain sec66, stronger effect = lower value 0.966 | locus YBR229C, strain ROT2, stronger effect = lower value 1 | locus YBR231C, strain swc5, stronger effect = lower value 1.02 | locus YBR279W, strain paf1, stronger effect = lower value 0.988 | locus YCL011C, strain gbp2, stronger effect = lower value 0.974 | locus YCL016C, strain dcc1, stronger effect = lower value 0.986 | locus YCL029C, strain bik1, stronger effect = lower value 1.01 | locus YCL061C, strain MRC1, stronger effect = lower value 0.968 | locus YCL069W, strain vba3, stronger effect = lower value 0.977 | locus YCR088W, strain abp1, stronger effect = lower value 0.985 | locus YDL005C, strain med2, stronger effect = lower value 0.975 | locus YDL035C, strain GPR1, stronger effect = lower value 0.999 | locus YDL040C, strain nat1, stronger effect = lower value 0.997 | locus YDL074C, strain BRE1, stronger effect = lower value 1.02 | locus YDL101C, strain DUN1, stronger effect = lower value 1 | locus YDL185W, strain tfp1, stronger effect = lower value 1.01 | locus YDL192W, strain arf1, stronger effect = lower value 1.02 | locus YDR001C, strain nth1, stronger effect = lower value 0.995 | locus YDR069C, strain doa4, stronger effect = lower value 0.966 | locus YDR101C, strain arx1, stronger effect = lower value 0.996 | locus YDR137W, strain rgp1, stronger effect = lower value 1.04 | locus YDR150W, strain NUM1, stronger effect = lower value 1 | locus YDR159W, strain sac3, stronger effect = lower value 1.01 | locus YDR162C, strain NBP2, stronger effect = lower value 0.978 | locus YDR195W, strain ref2 0.982 | locus YDR297W, strain sur2, stronger effect = lower value 0.985 | locus YDR318W, strain mcm21, stronger effect = lower value 1.02 | locus YDR334W, strain swr1, stronger effect = lower value 0.974 | locus YDR335W, strain msn5, stronger effect = lower value 0.985 | locus YDR388W, stronger effect = lower value 1.02 | locus YDR392W, strain spt3, stronger effect = lower value 0.935 | locus YDR502C, strain sam2, stronger effect = lower value 1.01 | locus YEL003W, strain gim4, stronger effect = lower value 0.989 | locus YEL037C, strain rad23, stronger effect = lower value 0.97 | locus YEL061C, strain CIN8 (second series), stronger effect = lower value 0.98 | locus YEL061C, strain CIN8, stronger effect = lower value 1 | locus YER015W, strain faa2, stronger effect = lower value 0.979 | locus YER016W, strain bim1, stronger effect = lower value 0.992 | locus YER110C, stronger effect = lower value 1.02 | locus YER111C, strain swi4, stronger effect = lower value 0.97 | locus YER155C, strain BEM2 (second series), stronger effect = lower value 0.977 | locus YER155C, strain BEM2, stronger effect = lower value 1.01 | locus YER167W, strain BCK2, stronger effect = lower value 1 | locus YFR010W, strain ubp6, stronger effect = lower value 0.967 | locus YGL078C, strain dbp3, stronger effect = lower value 1.03 | locus YGL086W, strain mad1, stronger effect = lower value 0.986 | locus YGL167C, strain pmr1, stronger effect = lower value 0.979 | locus YGL173C, strain kem1, stronger effect = lower value 0.971 | locus YGL227W, strain vid30, stronger effect = lower value 0.986 | locus YGL240W, strain doc1, stronger effect = lower value 0.997 | locus YGL248W, strain PDE1, stronger effect = lower value 1.01 | locus YGL253W, strain hxk2, stronger effect = lower value 0.963 | locus YGR078C, strain PAC10, stronger effect = lower value 1 | locus YGR135W, strain pre9, stronger effect = lower value 1.06 | locus YGR229C, strain SMI1, stronger effect = lower value 0.999 | locus YGR252W, strain gcn5, stronger effect = lower value 1.04 | locus YHR013C, strain ard1, stronger effect = lower value 0.967 | locus YHR027C, strain rpn1, stronger effect = lower value 0.984 | locus YHR030C, strain SLT2, stronger effect = lower value 1.01 and 0.978 | locus YHR079C, strain IRE1 (second series), stronger effect = lower value 1.01 | locus YHR079C, strain IRE1, stronger effect = lower value 0.993 | locus YHR094C, strain hxt1, stronger effect = lower value 1.02 | locus YHR129C, strain ARP1, stronger effect = lower value 1.01 | locus YHR142W, strain chs7, stronger effect = lower value 0.979 | locus YHR200W, strain rpn10, stronger effect = lower value 1.01 | locus YIL066C, strain RNR3, stronger effect = lower value 0.998 | locus YIL073C, strain SPO22, stronger effect = lower value 1 | locus YIL125W, strain kgd1, stronger effect = lower value 1.02 | locus YIR030C, strain dcg1, stronger effect = lower value 1.03 | locus YJL092W, strain hpr5, stronger effect = lower value 0.954 | locus YJL095W, strain BCK1 (second series), stronger effect = lower value 0.97 | locus YJL095W, strain BCK1, stronger effect = lower value 1.03 and 0.991 | locus YJL115W, strain asf1, stronger effect = lower value 0.982 | locus YJL129C, strain trk1, stronger effect = lower value 0.966 | locus YJL134W, strain LCB3, stronger effect = lower value 1 | locus YJL154C, strain vps35, stronger effect = lower value 0.984 | locus YJL164C, strain tpk1, stronger effect = lower value 0.988 | locus YJL166W, strain qcr8, stronger effect = lower value 0.996 | locus YJL168C, strain set2, stronger effect = lower value 1.04
